Out of some 290,000 compounds screened, about 370 (0.13%) were called active. The sample as a whole holds a higher share of actives than the screen did. Measured potencies and affinities stand elsewhere. A number with no mark means an inactive call.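 Rule for the calls: active = spots per cell inhibited over 60%, with over 100 cells counted and total cytoplasm intensity under 500,000; inconclusive = wells with under 100 cells, flagged as likely toxic; inactive = the rest.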

Inhibition data for 29 compounds are collected here from PubChem BioAssay AID2013 (Sanford-Burnham Center for Chemical Genomics, 2009).

The target of the test is G-protein coupled receptor 55 (Homo sapiens) (UniProt Q9Y2T6). In words: inhibition of LPI-stimulated GPR55 beta-arrestin translocation – imaging, U2OS, beta-arrestin-GFP, LPI agonist, primary screen (AID 2013).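 Note: U2OS cells stably carrying GPR55 and arrestin-GFP stimulated by 5 µM LPI near EC80; imaged beta-arrestin-GFP aggregate spots per cell after agonist stimulation; plate controls were LPI-stimulated DMSO wells for no effect and DMSO wells without LPI for full effect.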 The settings on record: LPI antagonism, at 10 µM, stronger effect = higher value.
G-protein coupled receptor 55 (Homo sapiens), sequence (Q9Y2T6 whole entry, looked up): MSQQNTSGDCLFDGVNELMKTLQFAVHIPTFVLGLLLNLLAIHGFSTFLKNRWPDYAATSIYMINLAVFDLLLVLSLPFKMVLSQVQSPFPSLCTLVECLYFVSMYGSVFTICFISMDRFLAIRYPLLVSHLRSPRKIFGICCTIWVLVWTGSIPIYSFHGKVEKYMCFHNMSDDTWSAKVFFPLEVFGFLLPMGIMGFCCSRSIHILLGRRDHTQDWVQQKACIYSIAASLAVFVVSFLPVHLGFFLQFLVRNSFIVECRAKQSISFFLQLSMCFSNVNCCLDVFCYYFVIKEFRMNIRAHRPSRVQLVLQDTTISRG
For the compound `Cc1ccc(CNc2nc(C)cs2)cc1`, the inhibition was 4.7%.
Regarding `CCOc1ccccc1C1c2[nH]c3ccccc3c2C[C@H]2C(=O)N(C3CCN(Cc4ccccc4)CC3)CC(=O)N12` (some centres undefined), the inhibition is -0.7%.
Next, `CN(C)c1ccc(/C=C/c2ccc3ccccc3[n+]2C)cc1`: 5.6%.
As for `COc1cccc(OC)c1C1=NC(C)(C)CO1`, the inhibition is 6.1%.
As to `CN(Cc1ccccc1)C(=O)CCC1CCN(C(=O)CC2=CCCCC2)CC1`, the inhibition was 0.7%.
`CC1=CC(C)(C)N2C(=O)C3(NCCc4c3[nH]c3ccccc43)c3cccc1c32` (centres undefined): the inhibition was 18.2%.
For the compound `CC(C)C[C@H](NC(=O)c1[nH]cnc1C(=O)Nc1ccc(CNC(=O)OC(C)(C)C)cc1)C(=O)OCc1ccccc1`, the inhibition is 7%.
Take `Cn1c(=O)c(C(=O)NCCc2ccccc2)c(O)c2ccccc21`: the inhibition was 11.2%.
With `CCOC(=O)N1CCN(C(=O)CS(=O)Cc2nc(-c3cccc(C)c3)oc2C)CC1` (centres undefined), the inhibition was -4.3%.
In the case of `COC(=O)C1=C(C)N(Cc2ccccc2)C(=O)N[C@H]1c1cccc(C(F)(F)F)c1`, the inhibition is 6.8%.
For the compound `COc1ccc(S(=O)(=O)N2CCCCCC2)cc1N(C)S(=O)(=O)c1ccc(Cl)cc1`, the inhibition was 18.7%.
As for `COc1cc(C(=O)NNC(=O)NC2CCCCC2)cc(OC)c1OC`, the inhibition was 8.5%.
Next, `O=c1[nH]c2ccccc2nc1-c1c[nH]c2ccccc12`: 12.2%; `C=C1C(=O)O[C@H]2C[C@]3(C)C([C@@H](OC(=O)/C(C)=C/C)[C@H]12)[C@](C)(O)CC[C@H]3O` (some centres undefined): 10.2%.
Regarding `COc1ccc(/C=C/c2nc3ccccc3n2C)cc1`, the inhibition is -8.1%.
For the compound `COc1ccc(C2CCCN2CC(O)COc2ccccc2C(C)C)cc1` (centres undefined), the inhibition was 5.6%.
Regarding `CCOC(=O)c1sc2nc(N3CCOCC3)c3c(c2c1N)CC(C)(C)N(C)C3`, the inhibition is -4.1%.
The figure for `CN(C)CCCN(C(=O)CCc1ccccc1)c1nc2ccc(Cl)cc2s1` is 75.6% (active); for `CCN1C(=O)C(O)(CC(=O)c2ccccn2)c2ccccc21` (centres undefined) it is 12%.
In the case of `Clc1nc(CN2CCCCC2)nc2sc3c(c12)CCCC3`, the inhibition was 61.4% (active).
Regarding `CCc1nc(C)cn1S(=O)(=O)c1ccc([N+](=O)[O-])cc1`, the inhibition is 0.5%.
`Cc1ccc(N2C(=O)CSC23C(=O)Nc2ccccc23)cc1` (centres undefined): the inhibition is 17.5%.
As to `Cn1nc(C(=O)NCc2ccco2)c2ccccc2c1=O`, the inhibition was -3.1%.
As for `COc1cc(C(=O)NCc2nnc(SCC(=O)Nc3nc4ccccc4s3)o2)cc(OC)c1OC`, the inhibition was -13.1%.
For the compound `COc1ccc(NC(=O)CN(C)C(=O)C(C)Sc2ccccc2)cc1` (centres undefined), the inhibition is 8.3%.
`CC(NC(=O)Cn1nnc(-c2ccncc2)n1)c1ccccc1` (centres undefined): the inhibition is -4.9%.
Regarding `COc1ccccc1NS(=O)(=O)c1cccc(NC(=S)NCCN2CCOCC2)c1`, the inhibition was 0.8%.
The figure for `CCOc1ccc(NC(=O)CN(C)S(=O)(=O)c2ccc3c(c2)CCC(=O)N3)cc1` is -0.4%; for `COc1ccc2c(c1)NC(c1ccc(N(C)C)cc1)c1cccn1-2` (centres undefined) it is 67% (active).
